Reference: PubChem BioAssay AID488841 (Sanford-Burnham Center for Chemical Genomics, 2010)
Screen size: about 1,400 compounds; about 380 (27%) were called active. The list shows a part of the results. A number with no mark means an inactive call.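 Rule for the calls: active = mean inhibition above 50% across duplicate retests at 10 µM; inactive = the rest.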

experiment: inhibition of NALP1/ASC/caspase-1 reporter signal in yeast, confirmation, NALP1 inhibitor project, S. cerevisiae, luminescence, single concentration (AID 488841);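 note: plate controls were DMSO in galactose medium for no effect and cells in plain SD medium for full effect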; details: S. cerevisiae NALP1/ASC/Caspase-1 reporter, beta-gal luminescence; at 10 µM; hits give high values

Structure (SMILES)	inhibition
Cc1ccc(NC(=S)Nc2ccc(Cl)c(Cl)c2)c(OC(F)F)c1	33.8%
O=C(c1cccc([N+](=O)[O-])c1)n1nc(-c2ccccc2)nc1NCc1ccccc1	37%
O=C(COC(=O)CCC1CCCCC1)Nc1ccc(OC(F)F)cc1	19.5%
CCCCCC(=O)Nc1ccc2oc(-c3cccnc3)nc2c1	44.2%
Cc1ccc(S(=O)(=O)N(C(=O)c2ccncc2)c2ccc(OC(=O)c3ccncc3)c3ccccc23)cc1	28.8%
Cc1n[nH]c(C)c1S(=O)(=O)N1CCN(C2CCCCC2)CC1	16.5%
CSCCNC(C)=O	15%
CCC(C)c1ccccc1NC(=O)CN1CCN(C/C=C/c2ccccc2)CC1 (configuration not stated)	46.3%
C(=C\c1nc(N2CCCCCC2)c2ccccc2n1)/c1ccccc1	70.2% (active)
CCC(C)NC(=O)c1cc2cc3ccc(OC)cc3nc2s1 (configuration not stated)	54.9% (active)
COc1ccc(Cl)cc1C(=O)O/N=C(\N)c1ccc(Cl)cc1	35.3%
Cc1cccc(NC2=C(Cl)C(=O)OC2NC(=O)c2ccccc2)c1 (configuration not stated)	7.1%
O=S(=O)(NC1CCCCC1)c1ccc(F)c2ccccc12	51.6% (active)
CN(C)C(=N)c1n[nH]nc1SCc1ccccc1	19.9%
CCN(c1cccc(C)c1)S(=O)(=O)c1cccc(C(=O)O)c1	26.2%
O=C(c1ccc(S(=O)(=O)c2ccccc2)cc1)N1CCCCCC1	32.5%
Cc1ccc(CN2CCN(/N=C/c3ccc(C(F)(F)F)cc3)CC2)c(C)c1	49%
C=CCNC(=O)/C(C#N)=C/c1c(C)nn(-c2ccccc2)c1Cl	60.3% (active)
CCOC(=O)C(=Cc1cc(=O)c(OC)co1)C(=O)OCC	79.3% (active)
O=C(NC(N1CCOCC1)C(Cl)(Cl)Cl)c1ccc(Br)cc1 (configuration not stated)	-17.9%
CC(CC(=O)Nc1cccc(Cl)c1)c1ccccc1 (configuration not stated)	42.7%
O=C(COC(=O)Cc1c(F)cccc1Cl)NCCC1=CCCCC1	37.5%
O=C(CCNc1n[nH]c(=O)[nH]c1=O)N/N=C/c1ccc(C(F)(F)F)cc1	26.9%
Nc1[nH]c(=O)ncc1F	43.8%

Structure (SMILES)	inhibition
Cn1c(N)c(C(=O)COC(=O)C2(c3ccc(Cl)cc3)CCCC2)c(=O)n(C)c1=O	28.2%
CC(C)Oc1ccc(NC(=O)CCC(=O)O)cc1	21.6%
Cc1cc(N/N=C/c2ccccc2Cl)nc(NCc2ccccc2)n1	43.6%
Cc1ccc(/C(COc2ccccc2O)=N\O)cc1	44%
Fc1ccc(Nc2nc(Oc3ccccc3F)nc(N3CCCC3)n2)cc1	29.2%
CCOC(=O)C1=C(O)c2ccccc2C(=O)/C1=C\c1ccc(C)cc1	30.2%
O=C(N/N=C/c1ccc2c(c1)OCO2)c1cccs1	51.4% (active)
COc1ccc(C(=O)Cn2c(C(=O)/C=C/c3ccccc3)nc3ccccc32)cc1	25.8%
CCOc1ccc(C(=O)C(CCC(CN(C)C)C(=O)c2ccc(OCC)cc2)CN(C)C)cc1 (configuration not stated)	73% (active)
COc1ccc(NC(=O)C2CCN(C(=O)c3ccc(OC)cc3)CC2)cc1	18.7%
O=C(CN1CCCCC1)Nc1nc(-c2ccc(F)c(F)c2)cs1	43.3%
CC[n+]1c(/C=C2\Sc3ccccc3N2C)ccc2cccc(C)c21	96.8% (active)
C=CCNCCCCOc1ccc(Br)cc1C	41.7%
CCN(CC)S(=O)(=O)c1cccc(C(=O)Oc2cccc(NC(=O)c3cccs3)c2)c1	36%
c1cnc2c(c1)ccc1cccnc12	40.4%
COc1ccc(CC(C)N2CCN(Cc3ccccc3)CC2)c(OC)c1 (configuration not stated)	27.8%
Cc1ccc2cc3cc(C(=O)NCCCN4CCc5ccccc5C4)oc3nc2c1	30.9%
Cc1c(-c2nc(N)nc(Nc3ccccc3)n2)oc2ccccc12	37.3%
COc1cccc(OCc2ccc(C(=O)NCC3CCCO3)cc2)c1 (configuration not stated)	36.2%
COc1ccccc1NC(=O)Nc1ccc2c(c1)nnn2C	18.6%
CCOC(=O)/C=C/C(=O)Nc1cccc([N+](=O)[O-])c1	66.3% (active)
COc1ccc(NC(=O)CC2Sc3ncnn3C2=O)cc1 (configuration not stated)	59% (active)
Nc1[nH]ncc1N=Nc1ccc(Cl)cc1	56.7% (active)
